Screening results (PubChem)
SIRT5 inh: sirtuin-5 (human) deacylase inhibition | Q9NXA8 | Purified SirT5, succinyl-peptide AMC, trypsin-coupled fluorescence | inhibition, % at 15 µM | hit rate 1.1% among 330,000 | AID 652115; in the data active = inhibition above about 15%
FGF22 binding: binders of recombinant human FGF22 by thermal shift; Q9HCT0; SYPRO orange fluorescence; percent of sucrose octasulfate shift, DMSO zero; activity (Tm shift, normalised), % at 9.99 µM; hit rate 1.5% among 340,000; AID 651658;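 active = mean Tm shift, scaled 0 neutral to 100 positive control, at about 1.3% or above, every replicate too, limit read from the data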
INS-1E GSIS act: primary screen for activators of insulin secretion dependent on glucose, INS-1E cells, GLuc reporter luminescence | INS-1E GLuc reporter insulin secretion, 2-3 h | hit rate 0.61% among 370,000 | activation, % at 16.6 µM | AID 743287;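 active = lowest replicate activation of at least 40%, so every replicate reaches that level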
Casp6 inh: blocks human caspase-6 cleavage activity. P55212. hit rate 0.53% among 350,000. inhibition, % at 12.5 µM. purified caspase-6, Z-VEID-R110 cleavage fluorescence. AID 686996;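 active = mean inhibition across replicates at least about 35%, with every replicate also reaching that limit, limit read from the data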
ERAP1 HTS inh: inhibitors of human ERAP1 aminopeptidase; Q9NZ08; recombinant ERAP1, Leu-AMC fluorescence, 60 min; inhibition, % at 10.7 µM; hit rate 0.15% among 340,000;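 active = mean replicate inhibition of at least 30%, or all replicates individually reaching that 30% level; inactive = mean below 30% and not every replicate reaching it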
Large screens that a line does not name were inactive; ! = not confirmed by another sample. The list is not random: actives were taken first. Their share in the collection is about 3.3%.

CC(=O)Nc1ccc(S(=O)(=O)Nc2ccc(Cl)nn2)cc1	none (no result: SIRT5 inh, FGF22 binding, Casp6 inh, ERAP1 HTS inh)
OCCOCCn1c(C(CO)Nc2nc(-c3cccc(Br)c3)cs2)nc2ccccc21 (centres undefined)	none (no result: SIRT5 inh, Casp6 inh)
Cc1ccccc1NC(=O)C1=CC=CN2CCS(=O)(=O)N=C12	none
O=C(Nc1cc(S(=O)(=O)N2CCCCC2)ccc1O)c1ccccc1NS(=O)(=O)c1ccc(F)cc1	FGF22 binding 1.4!
C[C@@H]1CCCCO[C@@H](CN(C)Cc2ccc3c(c2)OCO3)[C@H](C)CN([C@@H](C)CO)C(=O)c2cc(NC(=O)Cc3ccccc3)ccc2O1	none (no result: SIRT5 inh, Casp6 inh, ERAP1 HTS inh)
CC1=CC2=NC(=O)/C(=C/c3cccn3Cc3ccccc3)C(=N)N2O1	none
O=C(CSc1cccc[n+]1[O-])N1CCCCCC1	none (no result: SIRT5 inh)
COc1ccc(Cl)cc1C(=O)NNC(=O)CCNC(C)=O	none
Cc1ccc(CC2(OCCN(C)C)CCC(C(C)(C)C)CC2)cc1 (centres undefined)	INS-1E GSIS act 750.2
O=C(COc1ccccc1)Nc1ccc(Cl)cn1	none
CO[C@H]1CN(C)C(=O)c2cc(NS(C)(=O)=O)ccc2OC[C@H](C)N(C(=O)C2CCC2)C[C@@H]1C	none
COc1ccc(NC(=S)Nc2cc(C(F)(F)F)ccc2F)cc1	FGF22 binding 44.1
NS(=O)(=O)c1ccc(N=NN2CCCCC2)cc1	FGF22 binding 42.9
O=C(NC1CCCCC1)C(c1ccccc1)n1c(=O)c(-c2cc3ccccc3[nH]2)nc2ccccc21 (centres undefined)	FGF22 binding 35 (no result: SIRT5 inh)
CC1(C)CC(=O)C2=C(C1)Nc1ccccc1[S@]2=O	SIRT5 inh 16 (no result: INS-1E GSIS act)
COc1ccc([Si](C)(C)[C@H]2[C@H](CCO)O[C@@]3(C(=O)N(Cc4ccccc4)c4ccc(N5CCC5=O)cc43)[C@@H]2C)cc1	SIRT5 inh 17.3 (no result: INS-1E GSIS act)
CNC[C@H]1Oc2ncc(/C=C/c3ccccc3)cc2C(=O)N([C@@H](C)CO)C[C@H]1C	none (no result: SIRT5 inh, FGF22 binding, Casp6 inh, ERAP1 HTS inh)
C[C@H]1CN([C@@H](C)CO)S(=O)(=O)c2ccc(-c3ccc(C(=O)N(C)C)cc3)cc2O[C@@H]1CN(C)C(=O)C1CC1	none (no result: SIRT5 inh, FGF22 binding, Casp6 inh, ERAP1 HTS inh)
COc1ccc(Cl)cc1C(=O)NNC(=O)CCNC(=O)c1ccccc1	FGF22 binding 44 (no result: SIRT5 inh, INS-1E GSIS act)
C[C@H](CO)N1C[C@H](C)[C@@H](CN(C)S(=O)(=O)c2ccc(Cl)cc2)Oc2ccc(NC(=O)CCC(F)(F)F)cc2C1=O	none
CC1(C)C2CCC1(C)C(OC(=O)C[n+]1ccccc1N)C2 (centres undefined)	INS-1E GSIS act 41
CSc1nc(S(=O)(=O)c2ccccc2)c(Cl)s1	FGF22 binding 43.0
C[C@H](CO)N1C[C@H](C)[C@@H](CN(C)C(=O)Nc2ccc(C(F)(F)F)cc2)Oc2ccc(NC(=O)C3CCCCC3)cc2CC1=O	none
CCCNC(=O)N(C)C[C@@H]1Oc2ncc(-c3ccc(OC)cc3)cc2C(=O)N([C@H](C)CO)C[C@@H]1C	none
COc1ccc(CNC(=O)/C=C/[C@H]2O[C@@H](n3cc(C)c(=O)[nH]c3=O)C[C@@H]2O)cc1	none (no result: INS-1E GSIS act)
O=C(c1cccnc1)N1CC2(C1)[C@H](c1ccccc1)[C@@H](CO)N2C(=O)c1cccnc1	none
O=C(C[C@@H]1C=C[C@@H](NS(=O)(=O)c2ccccc2)[C@@H](CO)O1)NCc1ccncn1	none
CC1CCC(N2CCNCC2)CC1 (centres undefined)	FGF22 binding 43.7
Cc1cc(NC(=O)C23CC4CC(C2)CC(n2cnc([N+](=O)[O-])n2)(C4)C3)no1	Casp6 inh 46.9
O=C(Nc1cc(F)ccc1F)N1CC(=O)N2[C@H](C1)[C@@H](c1ccc(C#CC3CCCC3)cc1)[C@@H]2CO	none (no result: FGF22 binding)
CN(C)S(=O)(=O)c1ccc(C(=O)NCCN2C(=O)S/C(=C\c3cccnc3)C2=O)cc1	FGF22 binding 43
CC1CCCC=CC2CC(OC(=O)CN(C)C)CC2C(O)C=CC(=O)O1 (centres undefined)	none (no result: SIRT5 inh, INS-1E GSIS act)
COCc1cc(CN2CCN(Cc3ccsc3)C(CCO)C2)ccc1OC (centres undefined)	FGF22 binding 43.1
CNCCC(Oc1ccccc1OC)c1ccccc1 (centres undefined)	SIRT5 inh 21.8 (no result: INS-1E GSIS act, Casp6 inh)
C[C@@H]1CCCCO[C@H](CN(C)S(=O)(=O)c2cccs2)[C@@H](C)CN([C@H](C)CO)C(=O)c2cc(NS(=O)(=O)c3ccc(Cl)cc3)ccc2O1	FGF22 binding 1.6
O=C(c1cccc(F)c1)N1CC2(C1)[C@H](c1ccccc1)[C@H](CO)N2C(=O)C1CC1	none
O=C1c2cccnc2C(Nc2cccc(F)c2)N1Cc1ccco1 (centres undefined)	INS-1E GSIS act 70
C=CCNC(=O)c1cc(-c2ccc3c(c2)OCO3)on1	INS-1E GSIS act 43.3
CCCN1CCN(C(=O)Cn2nc(CC)n3c(cc4sccc43)c2=O)CC1	FGF22 binding 44 (no result: SIRT5 inh)
O=C(N[C@H]1CC[C@H](CCn2cc(C3CCCC3)nn2)O[C@H]1CO)c1cccnc1	none (no result: SIRT5 inh, FGF22 binding, Casp6 inh, ERAP1 HTS inh)
CC(=O)N1C2CN(CC(F)(F)F)CC1C2c1ccc(Br)cc1 (centres undefined)	none (no result: SIRT5 inh, FGF22 binding, Casp6 inh, ERAP1 HTS inh)
NC(=O)c1ncc(C(F)(F)F)cc1Cl	none
Cc1cccc(-n2cnc3cc(C(=O)NCCN4CCOCC4)ccc32)c1	none
COCCCn1c(=S)[nH]c2sc3c(c2c1=O)CCCC3	none
CCCCC(CCCCl)C(=O)Nc1ccccc1 (centres undefined)	FGF22 binding 43
Cc1csc(NC(=O)c2ccco2)c1C(=O)c1ccccc1	none
O=c1[nH]c(CSc2nnnn2-c2ccccc2)nc2ccccc12	FGF22 binding 43
